Experimental findings from PubChem BioAssay (NCATS) are described below.

Inconclusive results are not listed. The source made the active and inactive calls. Unless noted, calls follow the shape of the dose curve; as a rule, active = well fitted inhibition curve with a large enough effect; inconclusive = small, poorly fitted or top-dose-only effect; inactive = no such curve, though single readings can be large or run the other way.

The nature of assay [1]: qHTS profiling of the MIPE4 collection as inhibitors of Plasmodium falciparum (DD2) proliferation (Rep 2) (AID 743346; call rule not given here). The following applies: P. falciparum Dd2 in erythrocytes, SYBR Green DNA, 72 h; at 28.5 µM unless noted. The gist of the method: (§1)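 Erythrocytes infected with P. falciparum (0.3% parasitemia, 2.5% hematocrit) incubated with compounds 72 h at 37 C, 5% CO2. Lysis with saponin/Triton buffer containing SYBR Green I, overnight at room temperature in the dark; DNA fluorescence (485/535 nm) normalised to 0.29 uM artemisinin and DMSO.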
(In general: qHTS replaces the single test concentration by a dilution series.)

A short description of assay [2]: qHTS profiling of the MIPE4 collection as inhibitors of Plasmodium falciparum (HB3) proliferation (AID 743347; call rule not given here;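 also: plate controls were DMSO vehicle wells for no effect and artemisinin wells for full effect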). Particulars: P. falciparum HB3 in erythrocytes, SYBR Green DNA, 72 h; at 28.5 µM unless noted. The gist of the method:
as §1

A short description of assay [3]: High-throughput drug toxicity screening in the BPDCN cell line Gen2.2 (AID 1224824; call rule not given here;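 also: cells exposed to compounds for 48 h before reading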). Particulars: Gen2.2 BPDCN cells; at 45.8 µM (top of the series) unless noted. In short, it runs like this:
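Readout is ATP luminescence from Gen2.2 cells after two days of drug exposure in serum-containing medium at 37 °C. Values express percent activity, with vehicle defining full signal and 9.2 uM bortezomib defining zero.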

A short description of assay [4]: High-throughput drug toxicity screening in the BPDCN cell line Cal-1 (AID 1224825; call rule not given here). The following applies: Cal-1 BPDCN cell viability, qHTS; at 45.8 µM (top of the series) unless noted. In short, it runs like this: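 Exponentially growing Cal-1 cells, 500 per well in phenol red-free RPMI with 10% FBS, were exposed to compounds for 48 h at 37 °C, 5% CO2. Viability was read by CellTiter-Glo luminescence and normalised to DMSO (100%) and 9.2 uM bortezomib (0%).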

The nature of assay [5]: qHTS assay for measurement of the activity of small molecule inhibitors on Zika virus induced Caspase-3 activity in human iPSC derived neural progenitor cells (hNPCs) (AID 1224857). Also: % of control where 0% means no effect; nearly all actives have a fitted effect of over 65% in size. In short, it runs like this:
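Cells were plated at 350 per well and grown 16 to 20 hours. Compound pretreatment lasted one hour, after which ZIKV (2 FFU/cell) was added for 6 hours. Percent inhibition was normalized between uninfected and infected controls.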

Assay [6] is described as follows: qHTS assay for measurement of the activity of small molecule inhibitors on Zika virus induced Caspase-3 activity in human astrocytoma cells (AID 1224859).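 Also: plate controls were ZIKV-infected untreated cells for no effect and uninfected cells for full effect.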 In short, it runs like this:
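Percent inhibition of virus-induced caspase-3/7 signal is calculated against uninfected and ZIKV-infected control cells. Cells are SNB-19, infected at 2 FFU/cell for 6 h after 1 h compound exposure.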

A short description of assay [7]: qHTS Screen of the MIPE 4.0 Collection Against Ewings Sarcoma (RDES) (AID 1259252). Also: nearly all actives have a fitted effect of over 35% in size. Also: potency is read from the fitted curve at half-maximal effect. In short, it runs like this:
(§2)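 Here, cells in 5% FBS RPMI were exposed for two days (48 h) to compound dilutions added four hours after plating. ATP-based CellTiter-Glo luminescence measured viability, normalized to vehicle and no-cell blanks.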

The nature of assay [8]: qHTS Screen of the MIPE 4.0 Collection Against Ewings Sarcoma (TC71) (AID 1259253). Also: nearly all actives have a fitted effect of over 40% in size. Also: potency is read from the fitted curve at half-maximal effect. In short, it runs like this: as §2
Assay [9] is described as follows: qHTS Screen of the MIPE 4.0 Collection Against Ewings Sarcoma (EW8) (AID 1259255). Also: nearly all actives have a fitted effect of over 35% in size. Also: potency is read from the fitted curve at half-maximal effect.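 As to viability: 100% = DMSO-treated cells and 0% = medium-only wells without cells.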 The gist of the method: as §2
A short description of assay [10]: qHTS Screen of the MIPE 4.0 Collection Against Ewings Sarcoma (TC32) (AID 1259256). Also: nearly all actives have a fitted effect of over 45% in size. Also: potency is read from the fitted curve at half-maximal effect. The gist of the method:
as §2

Take `O=C(NCc1ccccc1)[C@H](Cc1ccccc1)NC(=O)[C@@H]1O[C@@H]1C(=O)NCCc1ccc(O)cc1`: the parasite growth, % of control (lower = inhibition) in assay [1] was 16.7%. Besides, the growth, % of control in assay [2] came out at 33.6%. Further, the cell viability, % of control (lower = more cytotoxic) in assay [3] was 49%. For the same molecule, the viability (% of control) in assay [4] was 54.1%. Also, the Potency entry in assay [5] and in assay [6] was “inactive” in each case. Besides, the Potency in [7], in assay [8] and in [9] was 1050 nM (active) throughout.

Turning to `COc1cc2ncnc(Nc3cccc(Br)c3)c2cc1OC`, the parasite growth, % of control (lower = inhibition) in [1] was found to be 48.9%. This molecule returned a growth, % of control in assay [2] of 8.18%. Also, in assay [3], the cell viability, % of control (lower = more cytotoxic) turned out to be 64%. Also, the viability (% of control) in assay [4] stood at 5.16%. Moreover, the Potency result in [5] and in [6] was “inactive” each time. The Potency in assay [7] is 132 nM (active); in assay [8], 590 nM (active); in [9] it was 1480 nM (active).

For `O=C1NC(=O)C(=Cc2ccc3nccc(-c4ccncc4)c3c2)S1`, the parasite growth, % of control (lower = inhibition) in [1] was 7.98%. In assay [2], the growth, % of control was found to be 3.52%. In addition, the cell viability, % of control (lower = more cytotoxic) in assay [3] stood at 3.73%. The viability (% of control) in assay [4] came to 4.43%. The Potency entry in assay [5] and in assay [6] was “inactive” in each case. Moreover, the Potency in [7] is 187 nM (active); in assay [8], 166 nM (active); in [9] it was 132 nM (active); in assay [10], 74.3 nM (active).

As to `COc1ccc([C@@H]2CNC(=O)C2)cc1OC1CCCC1`, the parasite growth, % of control (lower = inhibition) in [1] is 67%. This molecule came in with a growth, % of control in assay [2] of 102%. For the same molecule, the cell viability, % of control (lower = more cytotoxic) in assay [3] came to 107%. Besides, in assay [4], the viability (% of control) is 108%. Also, the Potency result in assay [5] and in assay [6] was “inactive” in each case. Besides, the Potency in assay [7] was 833 nM (active); in [8], 2350 nM (active); in assay [9], 9350 nM (active); in assay [10] it was 1870 nM (active).

Regarding `N#CNC(=NCCCCCCOc1ccc(Cl)cc1)Nc1ccncc1`, the parasite growth, % of control (lower = inhibition) in [1] was 28%. Besides, the growth, % of control in assay [2] turned out to be 3.38%. For the same molecule, the cell viability, % of control (lower = more cytotoxic) in assay [3] is 25.6%. Also, in assay [4], the viability (% of control) was 2.53%. Moreover, the Potency result in [5], in [6] and in assay [7] was “inactive” in each case. In addition, the Potency in assay [8] is 1.3 nM (active); in assay [9], 3 nM (active).

On to `Nc1nc(=O)n([C@H]2CSC(CO)O2)cc1F` (some centres undefined), for which, in assay [1], the parasite growth, % of control (lower = inhibition) amounted to 160%. In [2], this molecule yielded a growth, % of control of 250%. The cell viability, % of control (lower = more cytotoxic) in [3] stood at 249%. Further, the viability (% of control) in assay [4] turned out to be 102%. Moreover, the Potency result in assay [5], in assay [6], in assay [7], in [9] and in assay [10] was “inactive” each time.

With `CC1(C)O[C@@H]2C[C@H]3[C@@H]4CCC5=CC(=O)C=C[C@]5(C)[C@@H]4[C@@H](O)C[C@]3(C)[C@]2(C(=O)CO)O1`, the parasite growth, % of control (lower = inhibition) in [1] turned out to be 7.43%. Besides, the growth, % of control in assay [2] amounted to 5.96%. The cell viability, % of control (lower = more cytotoxic) in assay [3] was determined as 97.8%. Further, the viability (% of control) in [4] turned out to be 46.1%. The Potency entry in assay [5], in assay [6], in assay [7], in [8] and in [9] was “inactive” in each case.

Consider `CS(=O)(=O)N1CCc2c(-c3cnc(N)nc3)nc(N3CCOCC3)nc21`, for which the parasite growth, % of control (lower = inhibition) in assay [1] came out at 6.07%. Also, the growth, % of control in [2] turned out to be 2.07%. Also, in [3], the cell viability, % of control (lower = more cytotoxic) worked out at 10.4%. In [4], the viability (% of control) stood at 33.9%. Also, the Potency entry in assay [5] and in assay [6] was “inactive” throughout. The Potency was 105 nM (active) in assay [7], 590 nM (active) in assay [8], 1320 nM (active) in assay [9] and 296 nM (active) in [10].

Regarding `CC(=O)N1CCN(c2ccc(OCc3nn(C)c(C)c3-c3cccc4c(CCCOc5cccc6ccccc56)c(C(=O)O)n(Cc5cccnc5)c34)cc2)CC1`, the parasite growth, % of control (lower = inhibition) in assay [1] amounted to 10.7%. In [2], the growth, % of control came out at 2.86%. Besides, the cell viability, % of control (lower = more cytotoxic) in assay [3] was determined as 36.4%. In [4], the viability (% of control) was determined as 2.28%. In addition, the Potency entry in [5] and in [6] was “inactive” throughout. For the same molecule, the Potency was 332 nM (active) in assay [7], 3720 nM (active) in assay [9] and 743 nM (active) in assay [10].
